In the first assay the target is ADAD1. Kind of assay: pooled miR-30 sensor sort-seq; sequence = guide strand. To be noted: shRNA.
With TATAGCTACAACCTCATGTTGT, the sensor-assay potency score (higher = more potent) worked out at 0.156.

In turn, TTATTCTATTAACACCATCTTT had a sensor-assay potency score (higher = more potent) of -0.934.

Consider TAGTTATCGTCTTTGTCGCTGG, for which the sensor-assay potency score (higher = more potent) is -0.46.

With TTAGTTGATTAAATCTTTCTTT, the sensor-assay potency score (higher = more potent) worked out at 0.397.

On to TAAGAAGAGACCTTCTTGCTGT, for which the sensor-assay potency score (higher = more potent) came to 0.614.

TCAACTTACATTTAGCTTCTTG: the sensor-assay potency score (higher = more potent) is -0.0304.

The sequence TTGACTAAGTAAAACATTGGAA showed a sensor-assay potency score (higher = more potent) of -0.221.

Regarding TTTAGGACAGTAAACAGTCAGA, the sensor-assay potency score (higher = more potent) is -1.

Consider TAAACTAATATGAGGTCTGTTG, for which the sensor-assay potency score (higher = more potent) was -1.14.

TAAACCGACTTAACATTGCAGC gave a sensor-assay potency score (higher = more potent) of -0.535.

Take TTGCTGTAACAACAGCATGAGT: the sensor-assay potency score (higher = more potent) was -1.53.

In a further assay the target is ADAM18. The assay is described as above. Conditions: shRNA.
TTTGACTTAATCTTCCGTGGAA displayed a sensor-assay potency score (higher = more potent) of 0.749.

In turn, TTGAACTGGGTAAACATAGTGT showed a sensor-assay potency score (higher = more potent) of -0.273.

On to TTCATTATATGTATAAACCAAA, for which the sensor-assay potency score (higher = more potent) is -1.38.

With TATGACTGTAATTTACTGCTAA, the sensor-assay potency score (higher = more potent) amounted to 0.177.

With TTGATGTACAACATGGTCCAGA, the sensor-assay potency score (higher = more potent) was -0.506.

In the case of TAACAGTCAATTTGAACTGGGT, the sensor-assay potency score (higher = more potent) was found to be 0.214.

In turn, TATGTGGCTGAACACAAGCTAA had a sensor-assay potency score (higher = more potent) of -1.54.

On to TATTCCTTCAGAACCTTCGTGG, for which the sensor-assay potency score (higher = more potent) was 0.508.

In the case of TATAACAGTCAATTTGAACTGG, the sensor-assay potency score (higher = more potent) came to 0.382.

Turning to TTATACTCTGCATTCTCTCTGT, the sensor-assay potency score (higher = more potent) worked out at 0.461.

Sequence TCATTTGACTTAATCTTCCGTG returned a sensor-assay potency score (higher = more potent) of 0.722.

With TTATATGCTCAAATCTTGCTGA, the sensor-assay potency score (higher = more potent) was -0.162.

For the origin of these results see the OligoGym collection.
Also: reference of the scale not given here.
